In experiment [1] the test system is Wnt5a (protein binding on small-molecule microarray). The experiment can be described thus: Wnt5a binders on small-molecule microarray, primary screen, biophysical, 635/667 nm fluorescence (AID 1142).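 Further: fluorescence read at 667 nm with signal to noise per printed feature.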 The conditions noted are these: 635 nm fluorescence, higher = more signal.
Experiment [2] in a line: cell viability in Huh7 cells, primary screen, cytotoxicity control for HCV replication inhibitor project, CellTiter-Glo luminescence, basal, 48 h (AID 1143).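 Further: Huh7 hepatoma cells carrying a hepatitis C replication reporter with no stimulus; test concentration not given here.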 The conditions noted are these: Huh7 HCV replicon, higher = more signal, called active from +8 up or from −8 down.
Experiment [3] in a line: P. aeruginosa biofilm formation inhibitors, primary screen, PAO1 strain, BacTiter-Glo luminescence, LB-PBS (AID 1144). The conditions noted are these: 12 h, higher = more signal.
Experiment [4] in a line: CREB reporter modulators without forskolin, primary screen, cell-based, PC12, CRE-LacZ reporter, unstimulated (AID 1145). The following applies: no forskolin, luminescence, 4.5 h, higher = more signal, called active from +8 up or from −8 down.
The nature of experiment [5]: CREB reporter modulators under forskolin, primary screen, cell-based, PC12, CRE-LacZ reporter, forskolin-stimulated (AID 1146).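 Further: PC12 cells with 6xCRE LacZ reporter stimulated by forskolin 10 µM; beta-galactosidase reporter signal reflecting CREB driven transcription.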 The following applies: luminescence, 4.5 h, higher = more signal, called active from +8 up or from −8 down.
Experiment [6] addresses Streptavidin (Streptomyces avidinii) (UniProt P22629). Put plainly: streptavidin binders on small-molecule microarray, primary screen, artefact control for SMM compound annotation, biophysical, 635/667 nm fluorescence (AID 1147).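 Further: signal reflects streptavidin binding to arrayed compounds as a control protein.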 The following applies: streptavidin binding, higher = more signal.
Experiment [7] can be described thus: small-molecule binders of probe aInhba, primary screen, biochemical, small-molecule microarray, 635/667 nm fluorescence (AID 1148).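 Further: score merges 667nm spot fluorescence with signal-to-noise for antibody binding to printed compounds.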 The conditions noted are these: higher = more signal.
Experiment [8] addresses Torsin-1A (Homo sapiens) (UniProt O14656). The experiment can be described thus: torsin A binders from cell lysate, primary screen, small-molecule microarray, wild-type, 635/667 nm (AID 1149). The following applies: COS7 hTOR1A-WT lysate, 635 nm fluorescence, higher = more signal.
Experiment [9] has the same target. Put plainly: small-molecule binders of mutant TOR1A in lysate, primary screen, cell lysate, small-molecule microarray, COS7 lysate, 635/667 nm fluorescence (AID 1150).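 Further: score pools 667 nm emission and signal to noise measuring lysate protein binding.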 The following applies: COS7 hTOR1A mutant lysate, 635 nm fluorescence, higher = more signal.
Experiment [10] has as its system Sonic hedgehog protein (Shh). Put plainly: small-molecule binders of Shh protein, primary screen, biochemical, small-molecule microarray, 635/667 nm fluorescence (AID 1151).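 Further: Shh protein binding to compounds spotted on small-molecule microarray slides; score combines spot fluorescence intensity with signal-to-noise across triplicate slides.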 The following applies: small-molecule microarray binding, 635 nm fluorescence; higher = more signal.
A short description of experiment [11]: E. coli DRC41 culture turbidity changes, primary screen, E. coli filamentation inducer project, strain DRC41, OD650, 48 h (AID 1152).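 Further: E. coli MC1000 strain DRC41 lacking acrAB efflux pump and sulA.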 The following applies: E. coli DRC41 (acrAB sulA), higher = more signal, called active from +8 up or from −8 down.
Experiment [12] in a line: small-molecule binders of probe aLefty1, primary screen, biochemical, small-molecule microarray, 635/667 nm fluorescence (AID 1153).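 Further: score merges spot fluorescence with signal-to-noise ratio from the scanned slide images.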 The following applies: higher = more signal.
Experiment [13] is described as follows: PSAC antagonists in infected red cells, primary screen, cell-based, P. falciparum Indochina, OD700, 1 h (AID 1154). The conditions noted are these: P. falciparum Indochina infected RBC osmotic lysis, higher = more signal, called active from +8 up or from −8 down.
Experiment [14] can be described thus: PSAC antagonists in infected red cells, primary screen, cell-based, P. falciparum Indochina, OD700, 2 h (AID 1155).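 Further: lysis reports solute entry through the parasite surface anion channel PSAC; channel blockers reduce lysis of infected cells.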 The conditions noted are these: P. falciparum Indochina infected erythrocytes, osmotic lysis OD700; higher = more signal, called active from +8 up or from −8 down.
Experiment [15] is described as follows: osmotic lysis modulators in infected erythrocytes, primary screen, PSAC antagonist project, cell-based, P. falciparum Indochina, OD700, 3 h (AID 1156). The following applies: higher = more signal, called active from +8 up or from −8 down.
Experiment [16] in a line: PSAC antagonists in infected red cells, primary screen, cell-based, P. falciparum Indochina, OD700, 18 h (AID 1157). The conditions noted are these: P. falciparum Indochina infected erythrocytes, osmotic lysis OD700, 18 h; higher = more signal, called active from +8 up or from −8 down.
The nature of experiment [17]: modulators of S6 phosphorylation in cells, primary screen, cell-based, A549, cytoblot, luminescence, serum-stimulated (AID 1158).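 Further: serum-stimulated A549 lung adenocarcinoma cells; signal is phosphorylated S6 detected by cytoblot immunostaining with HRP secondary.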 The following applies: A549 phospho-S6 cytoblot, 5 h, higher = more signal.
Experiment [18] deals with NADPH oxidase 2 (Homo sapiens) (UniProt P04839). Put plainly: NOX2-dependent H2O2 signal modulators, primary screen, NOX inhibitor project, cell-based, HEK293-NOX2, PMA-stimulated, Amplex Red fluorescence (AID 1159). Further: test concentration not given here. The following applies: 45 min, higher = more signal, called active from +8 up or from −8 down.
The target in experiment [19] is NADPH oxidase 4 (Homo sapiens) (UniProt Q9NPH5). The experiment can be described thus: NOX4-dependent H2O2 signal modulators, primary screen, NOX inhibitor project, cell-based, HEK293-NOX4, tetracycline-induced, Amplex Red fluorescence (AID 1160). The following applies: 45 min, higher = more signal, called active from +8 up or from −8 down.
Experiment [20] has as its target NADPH oxidase 5 (Homo sapiens) (UniProt Q96PH1). Put plainly: NOX5-dependent H2O2 signal modulators, primary screen, NOX inhibitor project, cell-based, HEK293-NOX5, Amplex Red fluorescence (AID 1161). The following applies: HEK293-NOX5, ionomycin, 45 min, higher = more signal.

Structures are written as SMILES. Active and inactive are the calls of the source. Unless noted, how the calls were made is not given here.

Torsin-1A (Homo sapiens), sequence (O14656 whole entry, looked up): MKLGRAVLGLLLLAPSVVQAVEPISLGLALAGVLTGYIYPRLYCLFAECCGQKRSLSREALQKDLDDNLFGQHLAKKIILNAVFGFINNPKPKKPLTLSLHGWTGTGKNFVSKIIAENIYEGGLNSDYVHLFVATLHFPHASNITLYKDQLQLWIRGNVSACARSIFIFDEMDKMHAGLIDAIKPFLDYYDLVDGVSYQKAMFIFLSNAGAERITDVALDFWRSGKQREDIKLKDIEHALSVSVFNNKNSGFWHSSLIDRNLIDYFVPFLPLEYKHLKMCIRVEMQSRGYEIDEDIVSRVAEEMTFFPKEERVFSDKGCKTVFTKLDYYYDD
NADPH oxidase 4 (Homo sapiens), sequence (Q9NPH5 whole entry, looked up): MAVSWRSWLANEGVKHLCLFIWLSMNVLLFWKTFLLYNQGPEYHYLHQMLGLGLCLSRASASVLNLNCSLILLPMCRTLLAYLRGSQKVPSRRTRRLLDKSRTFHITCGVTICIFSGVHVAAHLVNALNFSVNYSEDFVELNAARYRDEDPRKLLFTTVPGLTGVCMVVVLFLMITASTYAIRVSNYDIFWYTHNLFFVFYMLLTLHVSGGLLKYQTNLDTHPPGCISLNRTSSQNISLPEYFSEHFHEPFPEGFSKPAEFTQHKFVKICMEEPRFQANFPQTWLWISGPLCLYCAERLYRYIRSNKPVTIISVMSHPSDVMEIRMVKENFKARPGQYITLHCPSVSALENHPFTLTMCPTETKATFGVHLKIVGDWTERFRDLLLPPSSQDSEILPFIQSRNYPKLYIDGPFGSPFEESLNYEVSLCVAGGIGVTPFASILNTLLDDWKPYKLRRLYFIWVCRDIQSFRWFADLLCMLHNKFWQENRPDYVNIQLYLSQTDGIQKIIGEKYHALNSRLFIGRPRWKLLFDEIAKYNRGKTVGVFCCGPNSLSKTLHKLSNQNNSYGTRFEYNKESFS
NADPH oxidase 2 (Homo sapiens), sequence (P04839 whole entry, looked up): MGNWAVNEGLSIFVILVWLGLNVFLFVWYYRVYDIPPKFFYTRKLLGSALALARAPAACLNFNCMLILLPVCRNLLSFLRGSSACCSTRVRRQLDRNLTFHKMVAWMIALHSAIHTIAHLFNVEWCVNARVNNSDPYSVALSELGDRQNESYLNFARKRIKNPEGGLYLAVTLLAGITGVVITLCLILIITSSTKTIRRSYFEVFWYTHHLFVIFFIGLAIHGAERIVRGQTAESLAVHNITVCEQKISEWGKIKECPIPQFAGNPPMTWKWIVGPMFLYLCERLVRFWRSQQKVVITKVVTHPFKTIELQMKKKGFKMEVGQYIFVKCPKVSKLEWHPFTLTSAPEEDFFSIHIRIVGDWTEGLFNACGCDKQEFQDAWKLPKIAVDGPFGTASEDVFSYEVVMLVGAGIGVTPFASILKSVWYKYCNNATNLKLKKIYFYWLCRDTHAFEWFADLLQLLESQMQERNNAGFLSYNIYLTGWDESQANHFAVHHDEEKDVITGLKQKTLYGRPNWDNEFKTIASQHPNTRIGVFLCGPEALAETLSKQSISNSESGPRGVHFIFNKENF
Streptavidin (Streptomyces avidinii), sequence (P22629 whole entry, looked up): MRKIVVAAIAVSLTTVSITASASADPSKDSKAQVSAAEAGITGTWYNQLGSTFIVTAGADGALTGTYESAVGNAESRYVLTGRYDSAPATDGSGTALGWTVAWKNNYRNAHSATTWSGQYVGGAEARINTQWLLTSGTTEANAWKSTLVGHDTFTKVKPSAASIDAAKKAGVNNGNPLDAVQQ
NADPH oxidase 5 (Homo sapiens), sequence (Q96PH1 whole entry, looked up): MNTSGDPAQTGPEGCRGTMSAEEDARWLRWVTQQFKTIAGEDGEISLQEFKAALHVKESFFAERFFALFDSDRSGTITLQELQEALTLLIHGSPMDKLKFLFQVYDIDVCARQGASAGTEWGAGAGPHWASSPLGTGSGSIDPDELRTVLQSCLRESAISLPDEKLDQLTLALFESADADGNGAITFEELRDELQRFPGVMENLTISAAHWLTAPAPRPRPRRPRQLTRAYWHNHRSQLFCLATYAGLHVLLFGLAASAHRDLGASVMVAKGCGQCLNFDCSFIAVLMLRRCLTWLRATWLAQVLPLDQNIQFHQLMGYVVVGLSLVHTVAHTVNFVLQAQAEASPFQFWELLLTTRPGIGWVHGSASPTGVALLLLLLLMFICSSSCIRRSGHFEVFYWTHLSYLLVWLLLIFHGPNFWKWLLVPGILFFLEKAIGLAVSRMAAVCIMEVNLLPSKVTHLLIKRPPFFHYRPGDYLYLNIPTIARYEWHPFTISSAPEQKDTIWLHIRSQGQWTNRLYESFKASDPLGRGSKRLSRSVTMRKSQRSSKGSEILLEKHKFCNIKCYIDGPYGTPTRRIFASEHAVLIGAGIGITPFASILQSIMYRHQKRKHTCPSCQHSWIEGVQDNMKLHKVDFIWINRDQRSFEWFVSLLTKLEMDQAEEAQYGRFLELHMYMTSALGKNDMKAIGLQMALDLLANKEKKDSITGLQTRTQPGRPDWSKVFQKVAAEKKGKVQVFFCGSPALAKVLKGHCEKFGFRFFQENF

For the compound `C=CCN1C(=O)[C@]2(Cc3ccccc3)N=C(c3ccc(OCCCO)cc3)O[C@@H]2c2ccccc21`, the composite z-score in experiment [1] stood at 0.611; in experiment [6], 0.752; in [7] it was 0.13; in the experiment with Torsin-1A (Homo sapiens) [8] it was 0.443; with Torsin-1A (Homo sapiens) [9], 0.842; in experiment [10], 1.79. Besides, in experiment [12], the composite z-score came out at 0.43. The z-score was -3.85 (inactive) in experiment [2]; 0.000807 (inactive) in experiment [3]; 2.97 (inactive) in [4]; -1.79 (inactive) in experiment [5]; 0.567 (inactive) in [11]; 33.1 (active) in experiment [13]. Also, the z-score was 30.1 (active) in experiment [14]; 2.14 (inactive) in experiment [15]; 10.2 (active) in experiment [16]; -0.204 in [17]; -1.78 (inactive) in experiment [18]; 0.46 (inactive) in experiment [19]. Moreover, the z-score in [20] came to 1.07.
Turning to `OCC1C=C(/C=C/c2ccccc2)CN1Cc1ccccc1Br` (stereo not given), the composite z-score was 0.307 in experiment [1]; 0.828 in experiment [6]; 0.126 in experiment [7]; -0.205 with Torsin-1A (Homo sapiens) [8]; 0.818 in the experiment with Torsin-1A (Homo sapiens) [9]; 1.39 in [10]. Moreover, the composite z-score in experiment [12] came to 0.457. Also, the z-score in [2] was -2.1 (inactive); in experiment [3], 0.0784 (inactive); in experiment [4], 0.856 (inactive); in [5] it was -0.181 (inactive); in experiment [11] it was 0.785 (inactive); in experiment [13] it was 6.56 (inactive). Also, the z-score was 0.673 (inactive) in experiment [14]; 1.17 (inactive) in experiment [15]; 0.499 (inactive) in experiment [16]; 0.0524 in experiment [17]; 0.887 (inactive) in experiment [18]; -2.84 (inactive) in [19]. Further, the z-score in experiment [20] is -0.691.
On to `CCOC(=O)C1=CCC(c2ccc(F)cc2)N(S(=O)(=O)c2ccc(C)cc2)C1` (stereo not given), for which the composite z-score was 0.0848 in experiment [1]; 0.407 in [6]; -0.0963 in experiment [7]; 0.827 with Torsin-1A (Homo sapiens) [8]; 0.203 with Torsin-1A (Homo sapiens) [9]; -0.282 in experiment [10]. In [12], this compound came in with a composite z-score of -0.147. The z-score in [2] was -2.8 (inactive); in experiment [3], 0.046 (inactive); in [4] it was 0.481 (inactive); in [5], -0.323 (inactive); in experiment [11], -1 (inactive); in [13], 1.44 (inactive). Moreover, the z-score in [14] was 0.952 (inactive); in experiment [15], -0.421 (inactive); in experiment [16], 0.363 (inactive); in experiment [17], -0.566; in experiment [18], 0.396 (inactive); in [19], -0.0222 (inactive). The compound further came in with a z-score in experiment [20] of 0.315.
As for `CO[C@H]1O[C@H](CO)[C@@H](OC(=O)Nc2ccc(Br)cc2)[C@@H]2OC(=O)[C@H](Cc3cccc(Br)c3)C/C=C/C[C@@H](Cc3cccc(Br)c3)C(=O)O[C@@H]12`, the composite z-score was -0.149 in [1]; -0.174 in experiment [6]; 0.0387 in experiment [7]; -0.541 with Torsin-1A (Homo sapiens) [8]; 0.384 in the experiment with Torsin-1A (Homo sapiens) [9]; 1.58 in experiment [10]. Further, in [12], the composite z-score is -0.007. Also, the z-score in experiment [2] was -5.6 (inactive); in experiment [3], -2.06 (inactive); in experiment [4], -0.878 (inactive); in experiment [5], 0.243 (inactive); in experiment [11] it was 1.7 (inactive); in experiment [13] it was 2.13 (inactive). For the same compound, the z-score in [14] was 0.623 (inactive); in experiment [15], -0.147 (inactive); in experiment [16], 0.951 (inactive); in experiment [17], 0.0914; in experiment [18], -1.42 (inactive); in [19], -0.686 (inactive). Also, the z-score in experiment [20] came out at 0.0667.
In the case of `CN(C)CCCCCCNC(=O)[C@@H]1C[C@@H]2C(=O)N[C@@H](CCCC[N+](C)(C)C)C(=O)N2[C@@H]1c1ccc(O)cc1`, the composite z-score was 0.133 in experiment [1]; -0.253 in experiment [6]; -0.589 in [7]; 0.659 with Torsin-1A (Homo sapiens) [8]; 0.771 with Torsin-1A (Homo sapiens) [9]; 1.66 in experiment [10]. The compound further displayed a composite z-score in [12] of -0.612. The z-score in experiment [2] was -0.217 (inactive); in experiment [3], 0.0162 (inactive); in [4], 0.155 (inactive); in experiment [5], -0.0457 (inactive); in experiment [11], -0.3 (inactive); in [13], 1.59 (inactive). Also, the z-score in experiment [14] was -0.375 (inactive); in experiment [15] it was -0.604 (inactive); in experiment [16], 0.0077 (inactive); in experiment [17] it was -0.607; in [18], -1.47 (inactive); in [19], -0.773 (inactive). Further, the z-score in [20] was -1.4.

The values are drawn from PubChem BioAssay.
